Measurements reported in PubChem BioAssay (Tox21).
Inconclusive results are not listed. Activity calls are given as the source filed them. The call rests on the fitted dose curve; in most records, active means well fitted curve in the direction sought with a large enough effect in the repeat runs; inconclusive means weak or mixed curves; inactive means no such curve, though single readings can be large; an effect the other way counts as inactive or inconclusive.

Tests used:
[1] = qHTS RealTime-Glo MT Cell Viability Assay in HepG2 cells - 40 hour (AID 1224870); further: nearly all actives have a fitted effect of over 50% in size
Summary of the method: (§1)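 HepG2 cells mixed with RealTime-Glo MT reagents (NanoLuc plus cell-permeant prosubstrate) were seeded at 600 cells/well, incubated 5 h at 37 C/5% CO2, then pinned with compounds in DMSO; nonlytic luminescence tracked viability during 40 h treatment.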

[2] = A CellTox Green Cytotoxicity Assay to monitor cytotoxicity in HEK293 cells - 40 hour (AID 1224871); further: nearly all actives have a fitted effect of over 45% in size
Summary of the method: (§2)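 Cytotoxicity was tracked continuously in HEK293 cells by a DNA-binding dye excluded from viable cells. Compounds were transferred in DMSO 5 h after seeding; fluorescence was recorded at intervals up to 40 h.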

[3] = qHTS RealTime-Glo MT Cell Viability Assay in HEK293 cells - 16 hour (AID 1224872); further: top concentration of the series differs between compounds; nearly all actives have a fitted effect of over 50% in size
Summary of the method: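 Nonlytic real-time viability readout: viable cells convert prosubstrate to NanoLuc substrate, giving luminescence proportional to live cell number. HEK293, 600 cells/well, compound added after 5 h, continuous culture at 37 C.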

[4] = qHTS RealTime-Glo MT Cell Viability Assay in HepG2 cells - 8 hour (AID 1224873); further: nearly all actives have a fitted effect of over 55% in size
Summary of the method: as §1

[5] = qHTS RealTime-Glo MT Cell Viability Assay in HEK293 cells - 40 hour (AID 1224874); conditions: RealTime-Glo luminescence; max response: active compounds read low; further: nearly all actives have a fitted effect of over 50% in size
Summary of the method: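 Nonlytic bioluminescent viability monitoring. HEK293 at 600 cells/well with reagent; 5 h settle; compound transfer by pintool; plates held at 37 C and read at set time points.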

[6] = A CellTox Green Cytotoxicity Assay to monitor cytotoxicity in HEK293 cells - 24 hour (AID 1224875); further: series mostly up to about 77 µM; nearly all actives have a fitted effect of over 45% in size
Summary of the method: as §2

[7] = A CellTox Green Cytotoxicity Assay to monitor cytotoxicity in HepG2 cells - 16 hour (AID 1224876); further: nearly all actives have a fitted effect of over 45% in size
Summary of the method: (§3)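 Real-time, homogeneous cytotoxicity readout: dead-cell DNA staining by CellTox Green in HepG2 monolayers, fluorescence measured at timed intervals up to 40 h of continuous compound exposure.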

[8] = qHTS RealTime-Glo MT Cell Viability Assay in HepG2 cells - 32 hour (AID 1224877); further: nearly all actives have a fitted effect of over 55% in size
Summary of the method: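 Luminescence read-out: viable HepG2 cells reduce a prosubstrate to a NanoLuc substrate, giving a signal proportional to live cell number. Reads taken at 0, 8, 16, 24, 32 and 40 h of compound exposure at 37 C.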

[9] = A CellTox Green Cytotoxicity Assay to monitor cytotoxicity in HepG2 cells - 24 hour (AID 1224878); further: nearly all actives have a fitted effect of over 45% in size
Summary of the method: as §3

[10] = A CellTox Green Cytotoxicity Assay to monitor cytotoxicity in HepG2 cells - 40 hour (AID 1224879); further: nearly all actives have a fitted effect of over 40% in size
Summary of the method: as §3
On the % scale 0 is the no-effect control and ±100 the full control effect.

CC/C=C\CC/C=C/C(OCC)OCC
inactive: Potency [1] | Potency [2] | Potency [3] | Potency [4] | max response [5] 11.7% | Potency [6] | Potency [7] | Potency [8] | Potency [9] | Potency [10]

CCn1ccnc1CC1COc2ccccc2O1 (stereo not given)
inactive: Potency [1] | Potency [2] | Potency [3] | Potency [4] | max response [5] -26.6% | Potency [6] | Potency [7] | Potency [8] | Potency [9] | Potency [10]

CC/C=C\CCOC(C)=O
inactive: Potency [1] | Potency [2] | Potency [3] | Potency [4] | max response [5] -1.39% | Potency [6] | Potency [7] | Potency [8] | Potency [9] | Potency [10]

CCc1nccnc1CC
inactive: activity change, negative = cytotoxic [1] -2.15% [at 15.8 µM] | Potency [2] | activity change, negative = cytotoxicity [3] 5.29% [at 15.8 µM] | viability change, negative = cytotoxic [4] 1.16% [at 15.8 µM] | max response [5] 3.61% | activity change [6] -5.25% [at 15.8 µM, active compounds read high] | cytotoxicity increase [7] 1.53% [at 15.8 µM] | activity change, negative = cytotoxic [8] -1.59% [at 15.8 µM] | cytotoxicity [9] 0.289% [at 15.8 µM] | cytotoxicity increase [10] 0.942% [at 15.8 µM]

CC(C[N+](C)(C)C)OC(N)=O (stereo not given)
inactive: Potency [1] | Potency [2] | Potency [3] | Potency [4] | max response [5] 4.17% | Potency [6] | Potency [7] | Potency [8] | Potency [9] | Potency [10]

Cc1cccn2c(=O)c(-c3nnn[nH]3)cnc12
inactive: activity change, negative = cytotoxic [1] 2.03% [at 15.8 µM] | Potency [2] | activity change, negative = cytotoxicity [3] 2% [at 15.8 µM] | viability change, negative = cytotoxic [4] -11% [at 15.8 µM] | max response [5] 1.37% | activity change [6] 11.9% [at 15.8 µM, active compounds read high] | cytotoxicity increase [7] 6.14% [at 15.8 µM] | activity change, negative = cytotoxic [8] 3.38% [at 15.8 µM] | cytotoxicity [9] 3.1% [at 15.8 µM] | cytotoxicity increase [10] 1.54% [at 15.8 µM]

N=C(N)c1ccc(OCCCOc2ccc(C(=N)N)cc2)cc1
inactive: Potency [1] | Potency [2] | Potency [3] | Potency [4] | max response [5] 1.81% | Potency [6] | Potency [7] | Potency [8] | Potency [9] | Potency [10]

CC(=O)Nc1c(I)cc(I)c(C(=O)O)c1I
inactive: Potency [1] | Potency [2] | Potency [3] | Potency [4] | max response [5] 7.77% | Potency [6] | Potency [7] | Potency [8] | Potency [9] | Potency [10]

CCCCOCCOCCOCCCC
inactive: Potency [1] | Potency [2] | Potency [3] | Potency [4] | max response [5] 3.79% | Potency [6] | Potency [7] | Potency [8] | Potency [9] | Potency [10]

C1CN(CCOCCN2CCOCC2)CCO1
inactive: Potency [1] | Potency [2] | Potency [3] | Potency [4] | max response [5] 4.52% | Potency [6] | Potency [7] | Potency [8] | Potency [9] | Potency [10]

CCCCCSCCCCC
inactive: Potency [1] | Potency [2] | Potency [3] | Potency [4] | max response [5] -8.65% | Potency [6] | Potency [7] | Potency [8] | Potency [9] | Potency [10]
